The supplement of paper PMC10042075
“And” between values parts separate entries of the source, which are not always exact repeats. Equal values may be shown once. Where a name gives a salt, the structure may show the parent alone.

Tested on: LASCPC-01
Test: cell viability relative to DMSO control (fraction); higher = less growth inhibition (more viable cells)
Conditions: 2 µM; 72 h
Outline: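 Serotonin-pathway compounds from a 7315-compound library were each tested at 2 μM for 72 hours in triplicate on LASCPC-01 human prostate cancer cells in 384-well plates. Viability was measured by CellTiter-Glo luminescence relative to solvent-control signal.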

**Q.** For `O=c1ccc2ccc(OCCCCN3CCN(c4cccc5sccc45)CC3)cc2[nH]1` [Brexpiprazole], which cell viability is on record?
**A.** 1.01

**Q.** With `Fc1ccc([C@@H]2CCNC[C@H]2COc2ccc3c(c2)OCO3)cc1` [Paroxetine hydrochloride hemihydrate (MW = 374.83)] as the compound, how does the cell viability read?
**A.** 1.09

**Q.** How did the cell viability turn out when `CNCCC(Oc1ccc(C(F)(F)F)cc1)c1ccccc1` (centres undefined) [Fluoxetine hydrochloride] was run?
**A.** 0.686

**Q.** For `CN(C)CCC=C1c2ccccc2CCc2ccccc21` [Amitriptyline HCl], which cell viability is on record?
**A.** 1.15

**Q.** For `Nc1ccc2c(C(F)(F)F)cc(=O)oc2c1` [7-Amino-4-(trifluoromethyl)coumarin], which cell viability is on record?
**A.** 0.894

**Q.** With `N[C@@H]1CC[C@@H](c2ccc(Cl)c(Cl)c2)c2ccccc21` [Dasotraline hydrochloride] as the compound, how does the cell viability read?
**A.** 1.13

**Q.** Which cell viability does the source give for `NC(N)=NC(N)=Nc1cccc(Cl)c1` [1-(m-Chlorophenyl)-biguanide hydrochloride] here?
**A.** 1.03

**Q.** For `C=C1C(=O)O[C@H]2[C@H]1CC/C(C)=C/CC[C@@]1(C)O[C@@H]21` [Parthenolide], which cell viability is on record?
**A.** 0.323

**Q.** Which cell viability does the source give for `CC(CN1c2ccccc2Sc2ccccc21)N(C)C` (centres undefined) [Promethazine] here?
**A.** 1.11

**Q.** `CC1(C)C(=O)N(CCN2CCC(C(=O)c3ccc(F)cc3)CC2)c2ccccc21` was tested. Which cell viability did it give?
**A.** 0.991

**Q.** With `CC(=O)c1ccc2c(c1)N(CCCN1CCC(CCO)CC1)c1ccccc1S2` [Piperacetazine] as the compound, how does the cell viability read?
**A.** 0.764

**Q.** `CCN(CC)CCOC(=O)C(Cc1cccc2ccccc12)CC1CCCO1` (centres undefined) [Nafronyl oxalate] was tested. Which cell viability did it give?
**A.** 1.07

**Q.** `CN1CC2c3ccccc3Oc3ccc(Cl)cc3C2C1` (centres undefined) [Asenapine] was tested. Which cell viability did it give?
**A.** 0.974

**Q.** Which cell viability does the source give for `Cc1cc(-c2ccccc2)nnc1NCCN1CCOCC1` [Minaprine dihydrochloride] here?
**A.** 1

**Q.** How did the cell viability turn out when `CN(C)C/C=C(/c1ccc(Br)cc1)c1cccnc1` [Zimelidine dihydrochloride] was run?
**A.** 1.01

**Q.** `Fc1ccc2c(CCNCc3cccc(OCC(F)(F)C(F)F)c3)c[nH]c2c1` [idalopirdine] was tested. Which cell viability did it give?
**A.** 0.923

**Q.** Which cell viability does the source give for `C=CCc1ccccc1OCC(O)CNC(C)C` (centres undefined) [Alprenolol] here?
**A.** 1.03

**Q.** `CN(C)[C@@H](CCOc1cccc2ccccc12)c1ccccc1` [Dapoxetine HCl] was tested. Which cell viability did it give?
**A.** 1.03

**Q.** How did the cell viability turn out when `O=C(O)Cc1c[nH]c2ccc(O)cc12` [5-Hydroxyindolacetic acid] was run?
**A.** 0.928

**Q.** For `CC1CCN(CC[C@H]2CCCN2S(=O)(=O)c2cccc(O)c2)CC1`, which cell viability is on record?
**A.** 0.707 and 0.855

**Q.** With `O=C(OC1C[C@@H]2CC3C[C@H](C1)N2CC3=O)c1c[nH]c2ccccc12` (some centres undefined) [Dalasetron Mesylate Hydrate] as the compound, how does the cell viability read?
**A.** 0.985

**Q.** Which cell viability does the source give for `CN(C)CCCC1(c2ccc(F)cc2)OCc2cc(C#N)ccc21` (centres undefined) [Citalopram hydrobromide] here?
**A.** 1.06

**Q.** With `COc1ccc2cc(Br)ccc2c1` [2-Bromo-6-methoxynaphthalene] as the compound, how does the cell viability read?
**A.** 0.899

**Q.** With `O=C(O[C@@H]1C[C@@H]2C[C@H]3C[C@H](C1)N2CC3=O)c1c[nH]c2ccccc12` [Dolasetron] as the compound, how does the cell viability read?
**A.** 1.15

**Q.** Which cell viability does the source give for `CNCC[C@H](Oc1cccc2ccccc12)c1cccs1` [Duloxetine HCl] here?
**A.** 1.13

**Q.** `Cc1ccc(Sc2ccccc2N2CCNCC2)c(C)c1` [Vortioxetine] was tested. Which cell viability did it give?
**A.** 0.666

**Q.** Which cell viability does the source give for `O=c1ccccn1CC1(O)CCN(Cc2ccccc2)CC1` here?
**A.** 1.05

**Q.** How did the cell viability turn out when `Clc1ccc2c(c1)N=C(N1CCNCC1)c1ccccc1N2` [N-Desmethylclozapine] was run?
**A.** 0.907

**Q.** `COc1ccc(NC(=O)Nc2ccc(F)cc2F)cc1-c1c(Br)cnn1C` [Nelotanserin] was tested. Which cell viability did it give?
**A.** 1.09
